# Experiments:
# Test in all cases: PBM binding z-score (relative to random genomic background probes); higher = stronger binding; sequences stand for … in GC…GCGATTGACAGCGTAGAATGAAGG
# [1] = test system: FXR:RXRa (NR concentration 270 nM, RXRa partner concentration 90 nM)
# How it was run: (§1)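 Custom Agilent 4×180K protein-binding microarrays carried double-stranded probes. Their 34-nt variable regions held direct-repeat seeds, single-nucleotide variants, half-site ablations and random human genomic background sequences. Arrays were incubated 1 h with ligand-free nuclear receptor dimers in PBS pH 7.4, 2% milk, 0.02% Triton X-100, 1 mM DTT, 0.2 mg/mL BSA and 0.4 mg/ml salmon testes DNA. Antibodies against each partner (one per run) detected binding, and scanned fluorescence was regression-normalized. Binding z-scores use random background probes as reference.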
# [2] = test system: LXRa:RXRa (NR concentration 270 nM, RXRa partner concentration 90 nM)
# How it was run: as §1
# [3] = test system: LXRa homodimer (NR concentration 270 nM)
# How it was run: as §1
# [4] = test system: LXRb:RXRa (NR concentration 270 nM, RXRa partner concentration 90 nM)
# How it was run: as §1
# [5] = test system: LXRb homodimer (NR concentration 270 nM)
# How it was run: as §1
# [6] = test system: PPARa:RXRa (NR concentration 270 nM, RXRa partner concentration 90 nM)
# How it was run: as §1
# [7] = test system: PPARg:RXRa (NR concentration 180 nM, RXRa partner concentration 90 nM)
# How it was run: as §1
# [8] = test system: PPARg:RXRa 270nM:90nM, anti-RXR (NR concentration 270 nM, RXRa partner concentration 90 nM)
# How it was run: as §1
# [9] = test system: PPARg:RXRa 30nM:10nM, anti-RXR (NR concentration 30 nM, RXRa partner concentration 10 nM)
# How it was run: as §1
# [10] = test system: PPARg:RXRa 90nM:30nM, anti-RXR (NR concentration 90 nM, RXRa partner concentration 30 nM)
# How it was run: as §1
# [11] = test system: PPARg:RXRa DBDmut IVT, anti-RXR (DBD mutation: RXRa K156A/R161A, NR concentration 270 nM, RXRa partner concentration 90 nM)
# How it was run: as §1
# [12] = test system: PPARg:RXRa IVT, anti-PPARg (NR concentration 270 nM, RXRa partner concentration 90 nM)
# How it was run: as §1
# [13] = test system: PPARg DBDmut:RXRa IVT, anti-PPARg (DBD mutation: PPARg1 K132A/R137A, NR concentration 270 nM, RXRa partner concentration 90 nM)
# How it was run: as §1
# [14] = test system: PPARg DBDmut IVT, anti-PPARg (DBD mutation: PPARg1 K132A/R137A, NR concentration 270 nM)
# How it was run: as §1
# [15] = test system: PPARg homodimer (NR concentration 180 nM)
# How it was run: as §1
# [16] = test system: PXR:RXRa (NR concentration 270 nM, RXRa partner concentration 90 nM)
# How it was run: as §1
# [17] = test system: PXR homodimer (NR concentration 270 nM)
# How it was run: as §1
# [18] = test system: RARa:RXR (NR concentration 270 nM, RXRa partner concentration 90 nM)
# How it was run: as §1
# [19] = test system: RARa homodimer (NR concentration 270 nM)
# How it was run: as §1
# [20] = test system: RARb:RXRa (NR concentration 270 nM, RXRa partner concentration 90 nM)
# How it was run: as §1
Sequence,PBM binding z-score [1],PBM binding z-score [2],PBM binding z-score [3],PBM binding z-score [4],PBM binding z-score [5],PBM binding z-score [6],PBM binding z-score [7],PBM binding z-score [8],PBM binding z-score [9],PBM binding z-score [10],PBM binding z-score [11],PBM binding z-score [12],PBM binding z-score [13],PBM binding z-score [14],PBM binding z-score [15],PBM binding z-score [16],PBM binding z-score [17],PBM binding z-score [18],PBM binding z-score [19],PBM binding z-score [20]
TTACCAAGGGGAAGGTCGTTGATCCCTCTGTAGA,0.907,0.734,-0.259,0.976,-0.862,1.38,0.79,2.13,0.461,1.52,-0.147,0.449,-0.647,-0.525,-0.13,0.711,-0.0192,0.899,-0.541,0.811
ATACCAAGGTGATCGTGAGGTCGTTCATACTAAC,2.05,1.58,1.23,1.4,0.148,1.53,0.472,0.354,-0.0192,-0.0407,0.587,1.54,0.827,0.877,1.15,3.23,2.03,2.01,0.612,1.5
TAGCCTAGGTCATGCGCCAGTATACCACGCGAAC,4.17,3.31,0.602,2.61,0.0918,3.83,2.77,3.08,0.794,1.89,1.95,3.1,1.01,-0.0835,1.11,1.61,-0.142,2.54,-0.948,3.76
ACAAACAGGTGATGAAGGTAACTCAGGCTATCAT,0.258,0.355,0.00497,0.22,0.327,0.415,0.866,0.462,0.363,0.0404,1.05,1.01,0.711,0.584,0.773,0.14,0.394,0.713,0.803,0.582
ATCTAAAGGTCGTGAGGTGAGTATACAGAAAGGC,5.84,5.04,1.01,3.73,1.12,5.2,4.73,4.73,2.02,3.72,1.12,2.89,1.3,1.74,2.21,3.4,0.645,4.46,1.13,4.15
ATATGCAGGTTAAGGGTCATTCAGGTTGGTTCGC,5.08,4.8,3.05,4.56,1.17,5.84,9.18,7.85,8.36,8.7,3.94,5.19,0.744,1.06,2.9,5.48,1.82,6.03,1.71,3.6
CCAGACAGGCGAAAGGTAACTCAGTCTGGTACGC,-0.414,-0.478,-0.885,-0.448,-1.33,0.667,1.57,2.87,0.676,2.22,-0.357,-0.108,-0.986,-1.21,-0.19,-0.328,-0.718,-0.0922,-0.38,-0.0959
TCATATAGGTAAACAGGTGAAAGTGCGTAAGTTA,1.13,1.29,0.37,1.13,0.114,3.19,4.88,5.09,4.64,5.1,4.84,4.9,1.29,1.03,1.33,1.04,0.631,1.27,1.75,0.94
ATCTCTAGGTAACCTAGTTCAGTGAATGCCGAAC,0.745,1.07,0.16,1.26,0.421,2.24,1.69,1.42,0.221,0.568,4.08,4.62,1.92,1.24,1.02,1.02,0.262,0.692,0.202,0.704
CGAATGAGGGCATGAGTTGATAGCAAATGCCGAT,0.504,0.377,-0.461,0.209,-0.511,1.7,1.92,1.99,0.599,1.49,4,3.15,0.455,-0.417,0.0655,0.525,0.166,0.61,-0.437,1.8
CCTAGGTGGTCAGGAGGTCACACACCGGATATGA,3.9,3.3,1.72,3.05,0.062,3.95,3.45,3.53,1.29,3.03,0.549,3.02,-0.0513,-0.161,3.26,4.04,1.33,4.78,1.85,3.71
CCTACTGGGCCATCAGGTCATAGATATCAACGTT,1.22,0.89,0.812,1.18,-0.323,2.72,3.22,3.9,1.86,3.15,4.5,5.08,0.923,-0.119,1.49,1.15,0.269,1.87,0.283,1.99
TCGAGTAGGTTAGCCGGGGCATTCAGCCAACATA,0.0762,-0.0841,-0.659,0.0461,-1.01,0.893,-0.0642,0.609,0.847,0.701,1.95,1.45,-0.971,-1.01,-0.00962,0.241,-0.374,0.484,-0.48,0.608
GGAACGAGGGCAAAGTTGTTAGCATCTGTCGACG,0.763,0.635,-0.337,0.517,-0.419,2.61,3.61,4.82,2.96,4.84,3.85,3.57,0.128,-0.75,0.469,0.802,0.198,0.675,0.0341,2.31
ATCTCTAGGTAAATATAGTTCAGTGAATGCAAAT,0.614,5.89,1.51,2.5,1.12,0.691,1.16,0.903,1.13,1.05,1.8,1.91,1.61,1.65,1.19,1.38,0.957,0.923,1.21,0.851
CGAAGTAGGTCATTGACAGGACAGTGAATAGTAA,4.75,3.56,0.791,2.6,0.392,5.05,7.92,6.67,4.6,6.57,8.42,8.66,3.43,2.58,2.08,2.16,0.395,2.66,0.16,3.58
GCATATAGGTATTACAAGGTGAAAGTCCGATTGT,0.758,0.25,0.246,0.0719,-0.375,1.38,0.78,0.981,0.434,0.722,1.46,1.46,0.48,1.21,0.307,0.0796,0.205,1.69,0.465,0.417
TCGAGGAGGTTAGTCGGGGCATTCAGCCAACATA,0.421,0.675,-0.136,1.21,-0.337,1.43,-0.118,0.893,1.23,0.779,1.28,0.923,-0.713,-1.04,0.777,1.05,0.348,0.897,-0.313,1.01
GCAGACAGGTGAAACGCACGTAACTCAGGGTGGC,-0.552,-0.392,-0.524,-0.277,-0.898,0.511,0.771,0.0365,-0.437,-0.223,0.74,0.58,0.226,-0.35,-0.768,-0.397,-0.419,-0.0418,-0.719,0.539
ACTAGCAGGCCAAGGGTCCCTCAAGATTAGTCCG,-0.253,-0.502,-0.631,-0.64,-1.13,1.09,2.3,4.09,1.73,3.84,0.0687,0.882,-0.919,-0.963,-0.0936,-0.598,-0.427,-0.327,-1.05,0.381
TCTATTAGTTTATTAGGGCAACCGAAACAGCGGA,1.14,0.997,1.69,1.25,2.21,2.4,1.56,3.07,3.87,3.33,4.65,4.46,2.16,2.42,1.44,1.07,1.21,0.944,1.74,1.57
CAAACTAGGTAAAGAGGTCAAAGTCCGCTTCCCG,4.77,5.01,4.55,4.65,1.08,5.7,6.6,6.92,5.17,7.2,6.78,6.91,3.48,1.44,5.18,5.5,2.02,6.1,1.43,3.95
ACTAGCATGCCAAGTTTGGGTCACTCAAACAAAG,0.0536,0.057,-0.432,0.606,-0.573,1.23,0.0927,0.138,-0.204,-0.214,-0.0858,0.673,-0.779,-0.563,0.0985,0.71,-0.444,1.14,-0.448,1.28
CGAACTAGGTCAGAACAGGACAGTGGAGGATGAT,1.69,0.958,-0.201,0.242,-0.2,2.93,5.08,4.33,1.86,3.73,7.32,7.18,1.32,0.317,0.748,0.65,-0.155,0.722,0.321,2.99
CGAACGAGGGGATGAGTTGATAGCAAATGCCGAT,0.0387,-0.222,-0.351,-0.0303,-0.345,-0.335,0.733,0.0328,-0.38,-0.23,0.602,0.068,0.241,0.151,0.0087,-0.392,0.00406,-0.399,0.243,-0.301
GTACCCAGGTGAATAGGTCGTTGATGAGTAGGCG,0.381,0.343,-0.131,0.285,-0.0749,1.59,1.34,1.25,0.309,0.972,1.26,2.42,-0.166,-0.407,0.786,0.279,0.138,1.08,0.238,0.908
GCATATAGGTAATACTAGGTGAAAGTCCGATTGT,0.715,2.49,0.179,0.49,-0.275,2.06,2.22,2.48,1.09,2.43,4.82,4.2,0.862,0.925,0.614,0.155,0.151,1.1,0.695,0.113
TGTCAAAGTTCAAAGATAACGTAAGTATCCACAC,6.56,6.17,4.28,4.11,2.1,5.01,7.86,6.97,4.95,6.88,-0.252,3.78,1.64,1.45,2.47,4.66,3.83,3.6,1.54,4.92
